# D2 PAM-1: HTS Assay for Positive Allosteric Modulators of the Human D2 Dopamine Receptor: Primary Screen for Potentiators. AID 485347, 2010. D(2) dopamine receptor (Homo sapiens), P14416. 340,000 tested, 0.34% active. potentiation, % at 10 µM. HEK293 T-REx D2, calcium flux, EC20 dopamine potentiation;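 active means potentiation over 3 SD above the plate norm, cut at about 30% in these data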; further: 0% is about no effect
# Target sequence (P14416 whole entry, looked up): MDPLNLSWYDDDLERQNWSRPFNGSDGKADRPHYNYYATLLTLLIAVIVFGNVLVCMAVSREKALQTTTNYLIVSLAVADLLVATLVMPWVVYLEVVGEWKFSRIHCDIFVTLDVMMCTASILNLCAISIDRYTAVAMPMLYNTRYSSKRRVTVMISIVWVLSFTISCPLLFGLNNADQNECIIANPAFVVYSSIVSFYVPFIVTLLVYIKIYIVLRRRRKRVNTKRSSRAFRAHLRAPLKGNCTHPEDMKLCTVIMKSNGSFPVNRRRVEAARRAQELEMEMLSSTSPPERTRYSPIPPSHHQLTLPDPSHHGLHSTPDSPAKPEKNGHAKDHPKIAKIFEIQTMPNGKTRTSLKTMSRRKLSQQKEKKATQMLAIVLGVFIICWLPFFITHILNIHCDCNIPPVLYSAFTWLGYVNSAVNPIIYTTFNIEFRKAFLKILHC
#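 Tetracycline-induced HEK293 T-REx cells force-coupled to calcium signalling expressed D2; compounds were pin-added after a 10 s baseline, read kinetically 180 s, then an EC20 dopamine challenge followed with a further 180 s calcium read.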
# D2 ag-1: HTS Assay for Allosteric Agonists of the Human D2 Dopamine Receptor: Primary Screen for Agonists; HEK293 T-REx D2 cells, calcium flux agonist mode; activation, % at 2 µM; 340,000 tested, 0.53% active; D(2) dopamine receptor (Homo sapiens), P14416;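 active means activation over 3 SD above normal in the single-dose calcium agonist read, cut at about 30% in these data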; further: 0% is about no effect
#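 Tetracycline-induced HEK293 T-REx cells with force-coupled D2 receptor, plated overnight at 30 C, loaded with no-wash calcium dye. After a 10 s baseline, compound was pin-added and calcium flux read kinetically for 180 s; calcium rises flagged agonists.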
# D2 ag-2: Beta-Arrestin HTS for Positive Allosteric Modulators of the Human D2 Dopamine Receptor: Agonists. DiscoveRx PathHunter D2 beta-arrestin, luminescence, 90 min; 100% = 57 uM dopamine signal. activation, % (test concentration not listed). 360,000 tested, 0.084% active. AID 624465, 2012. D(2) dopamine receptor (Homo sapiens), P14416; in the data active means activation above about 40%; inconclusive means between about 15% and that limit
#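 DiscoveRx PathHunter D2 beta-arrestin cells (2,100/well) attached overnight, then compound-stimulated 90 min at 37 C in HBSS/10 mM HEPES/0.1% Tween-20 buffer; beta-galactosidase complementation read by luminescence after 1 h at ambient temperature. Dopamine 57 uM final (EC100) as control.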
# D2 PAM-2: Beta-Arrestin HTS for Positive Allosteric Modulators of the Human D2 Dopamine Receptor: Potentiators | D(2) dopamine receptor (Homo sapiens), P14416 | DiscoveRx D2 beta-arrestin cells, luminescence, 90 min; 100% = 57 uM dopamine signal | potentiation, % (concentration not given with the values) | 360,000 tested, 0.23% active | AID 624464, 2012; in the data active means potentiation above about 50%; inconclusive means mostly about 30% to 49%
#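 D2 cells co-treated with compound plus 50 nM dopamine (EC20) for 90 min at 37 deg C to detect potentiation. Beta-arrestin recruitment was read as enzyme-fragment luminescence after 1 h at ambient temperature. Full response was set by 57 uM dopamine.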
# D2 antag: HTS Assay for Allosteric Antagonists of the Human D2 Dopamine Receptor: Primary Screen for Antagonists. D(2) dopamine receptor (Homo sapiens), P14416. inhibition, % at 10 µM. 340,000 tested, 2% active. HEK293 TREx D2 cells, calcium flux, dopamine EC80; in the data active means inhibition above about 30%; inactive means below that, where a call was filed; further: 0% is about no effect
#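 Tetracycline-induced HEK293 TREx cells expressing D2 receptor forced-coupled to calcium signalling, loaded with no-wash calcium dye. Compounds added and calcium flux read 180 s, then dopamine added at EC80 and read a further 180 s.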
# Starred values were filed as active, the others as inactive; u = inconclusive; x = not tested or not shown. Most compounds without a hit are left out; they make up all but 2.4% or so of the library.
SMILES,D2 PAM-1,D2 ag-1,D2 ag-2,D2 PAM-2,D2 antag
O=C(NCCCN1CCCC1=O)c1ccc2c(c1)NC(=O)C(N1CCOCC1)S2 (stereo not drawn),x,0.5,2.2,13.4,32.9*
COc1cccc(/C=N/NC(=O)CNC(=O)c2ccncc2)c1O,64.8*,0.6,7.9,-1.4,-4.8
O=C(CC1NCCc2ccccc21)Nc1ccc(Cl)cc1 (stereo not drawn),-40.3,4.9,-0.5,-21.9,43.8*
O=C(Cn1nc2c(cc1=O)CCCC2)NCc1ccccc1Cl,7.6,1.9,x,x,x
S=C(Nc1ccc2c(c1)OCO2)NC1CCN(Cc2ccccc2)CC1,-25.7,0.4,-2.9,-17.4,58.9*
O=C(CCCc1ccccc1)c1ccccc1,26.4,-0.1,-1.4,-5.9,-11.7
CCCCCCOC(=O)C(C#N)c1nc2ccccc2nc1N1CCCCC1 (stereo not drawn),35.1*,-2.3,-1.3,-6.9,-11.1
Cc1ccc(S(=O)(=O)N(C)/N=C/c2ccc(C(=O)O)cc2)cc1,-3.4,-0.4,-4.5,2.3,30.3*
COc1ccc(-c2nc(CSCC(=O)N3CCN(c4cccc(C)c4C)CC3)c(C)o2)cc1OC,12.5,-1.1,x,x,x
Cc1cccnc1NC(=O)CNC(=O)c1ccccc1,-5.5,-0.1,-1.3,-1.5,3.5
COc1ccc(CC(=O)Nc2cccc(-c3nnc(-c4ccccc4)o3)c2)cc1OC,18.3,0.0,13.5,54.3*,5.8
Cc1ccnc(N2C(=O)c3cccc4c([N+](=O)[O-])ccc(c34)C2=O)c1,-5.1,2.2,8.8,51.4*,6.4
O=C(Cc1nc2ccccc2[nH]1)c1ccc([N+](=O)[O-])cc1,-5.0,-0.5,4.1,-3.8,0.5
CN1/C(=C\C=C(/C#N)C(=O)Nc2ccccc2F)C(C)(C)c2ccccc21,-4.5,62.3*,-4.2,-2.7,3.5
COc1cc(N)ccc1NC(=O)c1cccs1,8.6,0.1,8.7,78.8*,11.4
COc1ccc(/C=C2\CCCc3c2nc2ccccc2c3C(=O)O)cc1OC,13.4,183.8*,x,x,31.0*
OCCC1CN(Cc2ccc(F)cc2)CCN1CCCc1ccccc1 (stereo not drawn),-17.1,0.6,-1.2,-3.7,-6.8
Cc1cccc(CSc2ncc(CO)n2Cc2ccc(F)cc2)c1,-18.7,x,x,x,x
NS(=O)(=O)c1ccc(CCNC(=O)CNC(=O)c2ccc(Br)o2)cc1,-25.3,-0.1,-3.4,-5.4,65.8*
Cc1cc(NC(=O)Cn2c(=O)oc3ccccc32)no1,4.1,0.4,-3.1,-3.2,32.7*
CCN1CCCC1CNC(=O)c1cc([N+](=O)[O-])c(N(C)C)cc1OC (stereo not drawn),-38.1,0.2,-3.7,-3.7,74.6*
COc1ccccc1-c1nnc(SCC(=O)c2ccc(F)cc2)n1-c1ccccc1,-0.9,-0.3,x,x,x
CC(=O)Nc1ccc(NC(=O)CCn2cnnn2)cc1,0.8,1.3,1.3,2.2,-23.4
Cc1nc2ccccc2c(C)c1C(=O)c1ccccc1,7.2,1.3,-1.0,-9.0,30.1*
Cc1sc2ncnc(N3CCC(C(=O)NNC(=O)COc4ccc(Cl)cc4)CC3)c2c1C,x,x,6.7,6.7,x
SMILES,D2 PAM-1,D2 ag-1,D2 ag-2,D2 PAM-2,D2 antag
CCOc1ccccc1N1CCN(CC(=O)NC(C)c2ccccc2)CC1 (stereo not drawn),-20.2,0.3,2.7,-23.2,100.3*
N#CCc1c(C#N)c(N)nc(N2CCN(Cc3ccc4c(c3)OCO4)CC2)c1C#N,-35.1,1.7,-1.4,-28.3,17.9
CC(CNc1ccccc1O)C(=O)O (stereo not drawn),4.9,-0.1,u,68.3*,-1.4
CCN(CC)CCNC(=O)c1cc(Cl)c(N)cc1OC,-28.0,1.2,-6.8,-22.9,81.8*
Cc1nn(-c2ccc(Cl)cc2)c2sc(C(=O)N3CCN(c4ccccn4)CC3)cc12,31.6*,-1.4,1.0,-6.6,1.0
Cc1ccc(-c2cc(C(F)F)nc(NCc3cccnc3)n2)cc1,42.0*,0.7,-2.1,-22.9,1.4
CC1N=C(SCC(=O)c2ccc(F)cc2)N2C(C)N=C(SCC(=O)c3ccc(F)cc3)N12 (stereo not drawn),x,x,-4.1,-5.0,x
O=C(c1ccc(NS(=O)(=O)c2ccc(F)cc2)cc1)N1CCC1,8.5,-0.5,-7.7,-25.4,41.8*
COc1ccccc1NC(=O)Cn1c(=O)n(Cc2ccccc2)c(=O)c2sc3ccccc3c21,3.0,-0.4,x,x,x
CC1(C)CC(=O)C2=C(C1)OC(N)=C(C#N)C21CCN(Cc2ccccc2)CC1,6.6,3.0,2.4,-22.3,-15.7
COc1ccccc1NS(=O)(=O)c1ccc(N/N=C/C=C/c2ccccc2[N+](=O)[O-])c([N+](=O)[O-])c1,-1.9,-0.1,2.2,-11.2,-0.9
CN1C2=C(C#N)C(c3ccccc3)(C(F)(F)F)NC(=O)N2c2ccccc21 (stereo not drawn),13.1,0.4,1.8,5.8,32.2*
Cc1ccc(C(C)C)c(OCCNCc2ccccc2)c1,-18.9,-2.4,10.8,-5.4,67.2*
CCCCN(C)CCN1C(=O)C2C(C(=O)Nc3cccc(OC)c3)C3C=CC2(O3)C1C(=O)NC1CCCCC1C (stereo not drawn),5.5,-2.3,0.6,-2.5,5.4
CN(Cc1c(C(=O)N/N=C/c2ccccc2O)nnn1-c1nonc1N)C1CCCCC1,x,x,-2.0,-15.9,x
Fc1ccc(/C=N/n2c(C3CCCCC3)n[nH]c2=S)cc1,7.1,0.2,u,-5.9,50.2*
COc1ccccc1NCc1cccn1-c1nnc(N2CCOCC2)s1,-15.9,0.5,x,x,x
CCN1C(=O)/C(=C/c2ccc(N3CCCC3)cc2)NC1=S,-16.7,59.4*,0.8,-10.8,7.8
O=C(O)CC(NC(=O)c1ccco1)c1ccco1 (stereo not drawn),-0.6,0.8,-2.7,4.7,-2.8
Cc1cc(C)n2nc(CCc3nc4nc(C)cc(C)n4n3)nc2n1,2.2,-0.6,x,x,6.5
CCOc1ccccc1/C=C/c1onc(C)c1S(=O)(=O)N1CCC(C(=O)N2CCCCC2)CC1,-4.1,0.5,x,x,x
CCSc1nnc(NC(=O)c2cnccn2)s1,-1.5,0.1,0.1,-1.5,12.0
Cc1ccc(C(=O)OCC(=O)c2ccc(Br)cc2)cc1S(=O)(=O)N1CCOCC1,x,x,-3.3,-7.7,x
COc1ccc(Br)cc1CNC(=O)CCSCc1ccc(Cl)cc1,-12.7,-0.6,x,x,x
COc1ccc(C(C)(C)NC(=O)C2CCC(=O)N(CCCN3CCCC3=O)C2)cc1 (stereo not drawn),-12.6,0.2,-1.7,-9.5,33.4*

# Bioassay records from PubChem BioAssay.
